This note sets out measurements from the supplement of paper PMC7366291.

Molecules are shown by their SMILES. Counter-ions that a name gives are not always drawn. ± gives the standard deviation or the standard deviation of the averaged measurements.

What all share (conditions): 25 µM; exposure: 24-48 hpf
Test [1] relates to Danio rerio Tg(wt1b:EGFP) embryo, pronephros. Kind of test: glomerular separation, fold change vs DMSO control; higher = glomeruli further apart (abnormal). Summed up:
(§1)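 Dechorionated Tg(wt1b:EGFP) zebrafish embryos were exposed to 25 μM compound in 0.5% DMSO, HEPES-buffered E3 with 0.003% PTU, from 24 to 48 hpf at 28.5°C. Pronephroi were imaged dorsally in agarose-filled 96-well plates (470 nm, 10 z-slices). On maximum projections, 16 reference points were set manually in Fiji and a macro computed distances and angles. Values more than 2 SD from the feature mean were excluded. Each feature is a fold change relative to the mean of same-day DMSO controls.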

Test [2] has the same test system. Briefly: glomerular width (mean of left and right), fold change vs DMSO control; higher = wider glomerulus. Summed up:
as §1

For test [3] the test system is unchanged. Briefly: fraction of imaged embryos annotated as normal kidney; higher = less nephrotoxic; extreme values may be limits of the assay. Put shortly:
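Dechorionated Tg(wt1b:EGFP) zebrafish embryos were incubated with 25 μM compound in 0.5% DMSO, 5 mM HEPES-buffered E3 and 0.003% PTU from 24 to 48 hpf at 28.5°C. Pronephroi were then imaged by widefield fluorescence, and the fraction of embryos per treatment assigned by hand to the normal-kidney category is given.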

Test [4] shares this test system. Briefly: pronephric angle neck segment to proximal convoluted tubule (mean of left and right), fold change vs DMSO control; higher = larger pronephric angle. Put shortly: as §1

`Nc1nc(NC2CC2)c2ncn([C@H]3C=C[C@@H](CO)C3)c2n1` [Abacavir Sulfate]: in test [1], the glomerular separation is 0.958 ± 0.35. This compound also came in with a glomerular width in test [2] of 1.05 ± 0.052. In test [3], the “fraction of imaged embryos annotated as normal kidney” value (“fraction of imaged embryos annotated” for short) came out at 0.9. In test [4], the “pronephric angle neck segment” value was found to be 1.04 ± 0.034.
For `CC(N)C12CC3CC(CC(C3)C1)C2` (centres undefined) [Rimantadine Hydrochloride], in that order: 0.846 ± 0.35, 0.967 ± 0.064, 0.917 and 1.04 ± 0.04.
The matching figures for `CNCC[C@@H](Oc1cccc2ccccc12)c1cccs1` [(R)-Duloxetine hydrochloride]: 1.15 ± 0.49, 1.046 ± 0.0076, 1 and 0.986 ± 0.044.
The matching figures for `C[N+](C)(C)CCCCCC[N+](C)(C)C` [Hexamethonium dibromide dihydrate]: 0.932 ± 0.3, 1.09 ± 0.035, 0.667 and 0.997 ± 0.041.
Regarding `c1ccc(-c2ccc(C(c3ccccc3)n3ccnc3)cc2)cc1` (centres undefined) [Bifonazole], in test [1], the glomerular separation came to 1.24 ± 0.55. The compound further gave a glomerular width in test [2] of 0.786 ± 0.019. Also, in test [3], the “fraction of imaged embryos annotated” value came out at 0.417. In test [4], the “pronephric angle neck segment” value is 1.22 ± 0.14.
The matching figures for `CNC(=O)c1c(I)c(C(=O)NCC(=O)Nc2c(I)c(C(=O)O)c(I)c(C(=O)NCCO)c2I)c(I)c(N(C)C(C)=O)c1I` [Ioxaglic acid]: 0.975 ± 0.39, 1.03 ± 0.037, 0.818 and 0.982 ± 0.035.
The matching figures for `CCc1nc(N)nc(N)c1-c1ccc(Cl)cc1` [Pyrimethamine]: 0.78 ± 0.26, 1.15 ± 0.041, 0.75 and 0.974 ± 0.018.
The matching figures for `COc1c(N2C[C@@H]3CCCN[C@@H]3C2)c(F)cc2c(=O)c(C(=O)O)cn(C3CC3)c12` [Moxifloxacin]: 0.919 ± 0.39, 0.971 ± 0.024, 0.909 and 0.998 ± 0.029.
Compound `O=C(O)c1cccnc1` [Niacin] came in with a glomerular separation in test [1] of 0.706 ± 0.25. In test [2], this compound returned a glomerular width of 1.04 ± 0.063. For the same compound, in test [3], the “fraction of imaged embryos annotated” value came to 0.917. In addition, the “pronephric angle neck segment” value in test [4] amounted to 0.992 ± 0.032.
The matching figures for `CC1Cc2ccccc2N1NC(=O)c1ccc(Cl)c(S(N)(=O)=O)c1` (centres undefined) [Indapamide]: 1.2 ± 0.88, 0.904 ± 0.058, 0.909 and 0.988 ± 0.041.
For `CC1COc2c(N3CCN(C)CC3)c(F)cc3c(=O)c(C(=O)O)cn1c23` (centres undefined) [Ofloxacin], in that order: 1.32 ± 0.67, 1.043 ± 0.0041, 0.833 and 1.06 ± 0.038.
The matching figures for `CN1CCN(C2=Nc3cc(Cl)ccc3Nc3ccccc32)CC1` [Clozapine]: 0.792 ± 0.2, 1.05 ± 0.011, 1 and 0.975 ± 0.058.
Compound `CC(C)COCC(CN(Cc1ccccc1)c1ccccc1)N1CCCC1` (centres undefined) [Bepridil hydrochloride] showed a glomerular separation in test [1] of 0.94 ± 0.41. The same compound returned a glomerular width in test [2] of 1.03 ± 0.03. The “fraction of imaged embryos annotated” value in test [3] was determined as 0.818. Moreover, the “pronephric angle neck segment” value in test [4] is 0.993 ± 0.033.
The matching figures for `CCOC1O[C@H]([C@@H](COCc2ccccc2)OCc2ccccc2)[C@H](OCc2ccccc2)[C@H]1O` (some centres undefined) [Tribenoside]: 1.42 ± 0.96, 0.865 ± 0.056, 0.667 and 1.01 ± 0.018.
Compound `CC(C)[C@H]1CC[C@H](C(=O)N[C@H](Cc2ccccc2)C(=O)O)CC1` [Nateglinide] returned a glomerular separation in test [1] of 0.985 ± 0.37. The compound also displayed a glomerular width in test [2] of 1.04 ± 0.024. For the same compound, in test [3], the “fraction of imaged embryos annotated” value came out at 1. The “pronephric angle neck segment” value in test [4] is 1.08 ± 0.024.
The matching figures for `N[C@@H](Cc1ccc(O)c(O)c1)C(=O)O` [Levodopa]: 1.02 ± 0.31, 1.06 ± 0.048, 0.917 and 0.972 ± 0.018.
For `CNCCCC12CCC(c3ccccc31)c1ccccc12` [Maprotiline hydrochloride], in that order: 1.28 ± 0.49, 0.992 ± 0.049, 0.909 and 1.1 ± 0.058.
The matching figures for `CCC(=O)O[C@]1(C(=O)SCF)[C@H](C)C[C@H]2[C@@H]3C[C@H](F)C4=CC(=O)C=C[C@]4(C)[C@@]3(F)[C@@H](O)C[C@@]21C` [Fluticasone propionate]: 1.84 ± 0.75, 1.27 ± 0.021, 0.0833 and 1.04 ± 0.079.
With `O=C(O)c1cc(/N=N/c2ccc(S(=O)(=O)Nc3ccccn3)cc2)ccc1O` [Sulfasalazine], the glomerular separation in test [1] was 0.959 ± 0.28. In addition, in test [2], the glomerular width worked out at 1.02 ± 0.016. Besides, in test [3], the “fraction of imaged embryos annotated” value worked out at 0.917. Further, the “pronephric angle neck segment” value in test [4] came to 0.999 ± 0.034.
Regarding `COc1ccc(CN(CCN(C)C)c2ccccn2)cc1` [Pyrilamine maleate], the glomerular separation in test [1] stood at 1.29 ± 0.44. The same compound came in with a glomerular width in test [2] of 1.03 ± 0.018. Moreover, the “fraction of imaged embryos annotated” value in test [3] came out at 0.667. In addition, the “pronephric angle neck segment” value in test [4] was determined as 1.03 ± 0.033.
For `CN[C@@H]1[C@@H](O[C@H]2O[C@H](CO)[C@@H](N)[C@H](O)[C@H]2O)OC2C[C@@H](N)[C@@H](O[C@H]3[C@H](O)[C@@H](O)[C@H](N)C[C@@H]3N)OC2[C@@H]1O` (some centres undefined) [Apramycin], in that order: 1.1 ± 0.44, 0.977 ± 0.021, 0.75 and 0.9506 ± 0.0069.
The matching figures for `CN(Cc1ccc(C(C)(C)C)cc1)Cc1cccc2ccccc12` [Butenafine Hydrochloride]: 0.932 ± 0.4, 0.9818 ± 0.007, 0.909 and 1.05 ± 0.12.
For `CCOC(=O)OC(C)OC(=O)[C@@H]1N2C(=O)[C@@H](NC(=O)[C@H](N)c3ccccc3)[C@H]2SC1(C)C` (some centres undefined) [Bacampicillin hydrochloride], in that order: 0.948 ± 0.29, 1.01 ± 0.017, 0.917 and 0.968 ± 0.034.
On to `N[C@@H]1CONC1=O` [D-cycloserine], for which the glomerular separation in test [1] was 0.796 ± 0.24. Further, the glomerular width in test [2] stood at 0.976 ± 0.075. Also, the “fraction of imaged embryos annotated” value in test [3] came to 0.75. The “pronephric angle neck segment” value in test [4] worked out at 0.9921 ± 0.0046.
The matching figures for `O=C(CCCN1CC=C(n2c(=O)[nH]c3ccccc32)CC1)c1ccc(F)cc1` [Droperidol]: 1.38 ± 0.42, 0.84901 ± 0.00078, 0.667 and 1.04 ± 0.046.
The matching figures for `CC(C(=O)O)c1cccc(Oc2ccccc2)c1` (centres undefined) [Fenoprofen calcium salt dihydrate]: 3.89 ± 1.7, 0.88 ± 0.059, 0 and 1.55 ± 0.027.
